# Laboratory results published in the supplement of paper PMC4466140.
# Key:
# Test in all cases: SPOT peptide array binding signal intensity (averaged, normalized) (arbitrary units (background-subtracted, floor 0; scale differs between SH3 domains)); higher = stronger binding of the SH3 domain to the peptide
# [1] = biological target: AgAbp1
# How it was run: (§1)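 Binding signal is given in arbitrary units that differ between domains and is the normalized, background-subtracted spot intensity averaged across replicates. Each GST-SH3 fusion from one of four yeast species was made in E. coli BL21(DE3), purified on glutathione Sepharose and incubated at 10 μg/ml overnight at 4°C on cellulose-bound synthetic 15-mer peptides in which cysteines were replaced by serines. Detection used anti-GST antibody, an HRP anti-mouse secondary and luminol, followed by imaging and Genespotter quantification.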
# [2] = biological target: AgBbc1
# How it was run: as §1
# [3] = biological target: AgBem1-D1
# How it was run: as §1
# [4] = biological target: AgBzz1-D1
# How it was run: as §1
# [5] = biological target: AgBzz1-D2
# How it was run: as §1
# [6] = biological target: AgCyk3
# How it was run: as §1
# [7] = biological target: AgFus1
# How it was run: as §1
# [8] = biological target: AgHof1
# How it was run: as §1
# [9] = biological target: AgHse1
# How it was run: as §1
# [10] = biological target: AgLsb1
# How it was run: as §1
# [11] = biological target: AgLsb4
# How it was run: as §1
# [12] = biological target: AgMyo5
# How it was run: as §1
# [13] = biological target: AgNbp2
# How it was run: as §1
# [14] = biological target: AgRvs167
# How it was run: as §1
# [15] = biological target: AgSho1
# How it was run: as §1
# [16] = biological target: AgSla1-D1-D2
# How it was run: as §1
# [17] = biological target: AgSla1-D3
# How it was run: as §1
# [18] = biological target: CaAbp1-D1
# How it was run: as §1
# [19] = biological target: CaAbp1-D2
# How it was run: as §1
# [20] = biological target: CaBbc1
# How it was run: as §1
# [21] = biological target: CaBem1-D1
# How it was run: as §1
# [22] = biological target: CaBzz1-D1
# How it was run: as §1
# [23] = biological target: CaBzz1-D2
# How it was run: as §1
# [24] = biological target: CaCyk3
# How it was run: as §1
# [25] = biological target: CaFus1
# How it was run: as §1
# [26] = biological target: CaHof1
# How it was run: as §1
# [27] = biological target: CaHse1
# How it was run: as §1
# [28] = biological target: CaLsb1
# How it was run: as §1
# [29] = biological target: CaLsb4
# How it was run: as §1
# [30] = biological target: CaMyo5
# How it was run: as §1
# [31] = biological target: CaNbp2
# How it was run: as §1
# [32] = biological target: CaRvs167
# How it was run: as §1
# [33] = biological target: CaRvs167-3
# How it was run: as §1
# [34] = biological target: CaSho1
# How it was run: as §1
# [35] = biological target: CaSla1-D1-D2
# How it was run: as §1
# [36] = biological target: CaSla1-D3
# How it was run: as §1
# [37] = biological target: ScAbp1
# How it was run: as §1
# [38] = biological target: ScBbc1
# How it was run: as §1
# [39] = biological target: ScBem1-D1
# How it was run: as §1
# [40] = biological target: ScBzz1-D1
# How it was run: as §1
# [41] = biological target: ScBzz1-D2
# How it was run: as §1
# [42] = biological target: ScCyk3
# How it was run: as §1
# [43] = biological target: ScFus1
# How it was run: as §1
# [44] = biological target: ScHof1
# How it was run: as §1
# [45] = biological target: ScHse1
# How it was run: as §1
# [46] = biological target: ScLsb1
# How it was run: as §1
# [47] = biological target: ScLsb2
# How it was run: as §1
# [48] = biological target: ScLsb3
# How it was run: as §1
# [49] = biological target: ScLsb4
# How it was run: as §1
# [50] = biological target: ScMyo3
# How it was run: as §1
# [51] = biological target: ScMyo5
# How it was run: as §1
# [52] = biological target: ScNbp2
# How it was run: as §1
# [53] = biological target: ScPex13
# How it was run: as §1
# [54] = biological target: ScRvs167
# How it was run: as §1
# [55] = biological target: ScSho1
# How it was run: as §1
# [56] = biological target: ScSla1-D1-D2
# How it was run: as §1
# [57] = biological target: ScSla1-D3
# How it was run: as §1
# [58] = biological target: SpAbp1-D1
# How it was run: as §1
# [59] = biological target: SpBbc1
# How it was run: as §1
# [60] = biological target: SpBzz1-D1
# How it was run: as §1
# [61] = biological target: SpBzz1-D2
# How it was run: as §1
# [62] = biological target: SpCyk3
# How it was run: as §1
# [63] = biological target: SpHof1
# How it was run: as §1
# [64] = biological target: SpHof1-2
# How it was run: as §1
# [65] = biological target: SpHof1-3
# How it was run: as §1
# [66] = biological target: SpHse1
# How it was run: as §1
# [67] = biological target: SpLsb1
# How it was run: as §1
# [68] = biological target: SpLsb4
# How it was run: as §1
# [69] = biological target: SpMyo1
# How it was run: as §1
# [70] = biological target: SpNbp2
# How it was run: as §1
# [71] = biological target: SpPex13
# How it was run: as §1
# [72] = biological target: SpRvs167
# How it was run: as §1
# [73] = biological target: SpSla1-D1-D2
# How it was run: as §1
# [74] = biological target: SpSla1-D3
# How it was run: as §1
binder,measurement,setting,value
RKQRSIPLSPIVPES,SPOT peptide array binding signal intensity,[1],7
same,SPOT peptide array binding signal intensity,[2],17
same,SPOT peptide array binding signal intensity,[3],77
same,SPOT peptide array binding signal intensity,[4],15.5
same,SPOT peptide array binding signal intensity,[5],32
same,SPOT peptide array binding signal intensity,[6],2
same,SPOT peptide array binding signal intensity,[7],104
same,SPOT peptide array binding signal intensity,[8],35.5
same,SPOT peptide array binding signal intensity,[9],375
same,SPOT peptide array binding signal intensity,[10],1.5
same,SPOT peptide array binding signal intensity,[11],45.5
same,SPOT peptide array binding signal intensity,[12],0.25
same,SPOT peptide array binding signal intensity,[13],59
same,SPOT peptide array binding signal intensity,[14],3.33
same,SPOT peptide array binding signal intensity,[15],13
same,SPOT peptide array binding signal intensity,[16],≤ 0
same,SPOT peptide array binding signal intensity,[17],3
same,SPOT peptide array binding signal intensity,[18],236
same,SPOT peptide array binding signal intensity,[19],98.5
same,SPOT peptide array binding signal intensity,[20],175
same,SPOT peptide array binding signal intensity,[21],13
same,SPOT peptide array binding signal intensity,[22],58
same,SPOT peptide array binding signal intensity,[23],136
same,SPOT peptide array binding signal intensity,[24],48
same,SPOT peptide array binding signal intensity,[25],368
same,SPOT peptide array binding signal intensity,[26],0.25
same,SPOT peptide array binding signal intensity,[27],12.2
same,SPOT peptide array binding signal intensity,[28],0.5
same,SPOT peptide array binding signal intensity,[29],64
same,SPOT peptide array binding signal intensity,[30],3.5
same,SPOT peptide array binding signal intensity,[31],297
same,SPOT peptide array binding signal intensity,[32],5.17
same,SPOT peptide array binding signal intensity,[33],1.25
same,SPOT peptide array binding signal intensity,[34],83
same,SPOT peptide array binding signal intensity,[35],15
same,SPOT peptide array binding signal intensity,[36],≤ 0
same,SPOT peptide array binding signal intensity,[37],11
same,SPOT peptide array binding signal intensity,[38],20.2
same,SPOT peptide array binding signal intensity,[39],7
same,SPOT peptide array binding signal intensity,[40],25.5
same,SPOT peptide array binding signal intensity,[41],12.5
same,SPOT peptide array binding signal intensity,[42],37
same,SPOT peptide array binding signal intensity,[43],98
same,SPOT peptide array binding signal intensity,[44],0.5
same,SPOT peptide array binding signal intensity,[45],679
same,SPOT peptide array binding signal intensity,[46],1.75
same,SPOT peptide array binding signal intensity,[47],2
same,SPOT peptide array binding signal intensity,[48],243
same,SPOT peptide array binding signal intensity,[49],9
same,SPOT peptide array binding signal intensity,[50],7
same,SPOT peptide array binding signal intensity,[51],6.25
same,SPOT peptide array binding signal intensity,[52],142
same,SPOT peptide array binding signal intensity,[53],4.5
same,SPOT peptide array binding signal intensity,[54],39.7
same,SPOT peptide array binding signal intensity,[55],284
same,SPOT peptide array binding signal intensity,[56],193
same,SPOT peptide array binding signal intensity,[57],57.2
same,SPOT peptide array binding signal intensity,[58],85
same,SPOT peptide array binding signal intensity,[59],0.25
same,SPOT peptide array binding signal intensity,[60],171
same,SPOT peptide array binding signal intensity,[61],0.5
same,SPOT peptide array binding signal intensity,[62],1.5
same,SPOT peptide array binding signal intensity,[63],26.8
same,SPOT peptide array binding signal intensity,[64],2.25
same,SPOT peptide array binding signal intensity,[65],340
same,SPOT peptide array binding signal intensity,[66],293
same,SPOT peptide array binding signal intensity,[67],2
same,SPOT peptide array binding signal intensity,[68],25.5
same,SPOT peptide array binding signal intensity,[69],3
same,SPOT peptide array binding signal intensity,[70],115
same,SPOT peptide array binding signal intensity,[71],≤ 0
same,SPOT peptide array binding signal intensity,[72],18.8
same,SPOT peptide array binding signal intensity,[73],≤ 0
same,SPOT peptide array binding signal intensity,[74],1
KRNRLKILLPFLEQS,SPOT peptide array binding signal intensity,[1],7
same,SPOT peptide array binding signal intensity,[2],1.75
same,SPOT peptide array binding signal intensity,[3],102
same,SPOT peptide array binding signal intensity,[4],9
same,SPOT peptide array binding signal intensity,[5],41
same,SPOT peptide array binding signal intensity,[6],0.5
same,SPOT peptide array binding signal intensity,[7],1340
same,SPOT peptide array binding signal intensity,[8],30.5
same,SPOT peptide array binding signal intensity,[9],1380
same,SPOT peptide array binding signal intensity,[10],3.5
same,SPOT peptide array binding signal intensity,[11],126
same,SPOT peptide array binding signal intensity,[12],0.5
same,SPOT peptide array binding signal intensity,[13],102
same,SPOT peptide array binding signal intensity,[14],2.33
same,SPOT peptide array binding signal intensity,[15],200
same,SPOT peptide array binding signal intensity,[16],49.5
same,SPOT peptide array binding signal intensity,[17],12.5
same,SPOT peptide array binding signal intensity,[18],342
same,SPOT peptide array binding signal intensity,[19],154
same,SPOT peptide array binding signal intensity,[20],27
same,SPOT peptide array binding signal intensity,[21],≤ 0
same,SPOT peptide array binding signal intensity,[22],5
same,SPOT peptide array binding signal intensity,[23],66.8
same,SPOT peptide array binding signal intensity,[24],3
same,SPOT peptide array binding signal intensity,[25],4760
same,SPOT peptide array binding signal intensity,[26],0.5
same,SPOT peptide array binding signal intensity,[27],57.2
same,SPOT peptide array binding signal intensity,[28],9.75
same,SPOT peptide array binding signal intensity,[29],21
same,SPOT peptide array binding signal intensity,[30],3
EAEEAAPQLPSRSSA,SPOT peptide array binding signal intensity,[61],≤ 0
same,SPOT peptide array binding signal intensity,[62],1
same,SPOT peptide array binding signal intensity,[63],0.5
same,SPOT peptide array binding signal intensity,[64],3.5
same,SPOT peptide array binding signal intensity,[65],1
same,SPOT peptide array binding signal intensity,[66],0.5
same,SPOT peptide array binding signal intensity,[67],4.25
same,SPOT peptide array binding signal intensity,[68],6420
same,SPOT peptide array binding signal intensity,[69],≤ 0
same,SPOT peptide array binding signal intensity,[70],≤ 0
same,SPOT peptide array binding signal intensity,[71],0.5
same,SPOT peptide array binding signal intensity,[72],2390
same,SPOT peptide array binding signal intensity,[73],2
same,SPOT peptide array binding signal intensity,[74],1
